Screening results: PubChem, National Center for Advancing Translational Sciences (NCATS)
TDP1 cell noCPT: qHTS for Inhibitors of human tyrosyl-DNA phosphodiesterase 1 (TDP1): qHTS in cells in absence of CPT; DT40 Tdp1-/- hTDP1 cells, no CPT, ATP luminescence, 48 h; Potency, µM (top dose mostly 46.2 µM), for inactives: at the highest dose activity change, negative = growth inhibition, usual class: inhibitors; 15% of 420,000 active; AID 686978, 2013; also: potency is read from the fitted curve at half-maximal effect; nearly all actives have a fitted effect of over 55% in size
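Seeded 400 DT40-hTDP1 cells/well (vehicle DMSO, no 20 nM CPT); pinned compounds; ≥48 hr at 37 °C; CellTiter-Glo luminescence as viability measure.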
HT1080NT lethal: qHTS for induction of synthetic lethality in tumor cells producing 2HG: qHTS for the HT-1080-NT fibrosarcoma cell line | Potency, µM (highest dose often 46.1 µM), without a hit: at the highest dose activity, negative = less viability, actives largely listed as cytotoxic | 1.6% of 360,000 active | HT-1080-NT fibrosarcoma viability, CellTiter-Glo ATP luminescence, 48 h | AID 686970, 2013;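 also: NT is the 2HG producing partner of a matched IDH1 knockdown line; potency is read from the fitted curve at half-maximal effect; 0% = DMSO-treated cells and -100% = media-only wells without cells; nearly all actives have a fitted effect of over 55% in size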
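Fibrosarcoma NT cells, 750 per well in 5% FBS RPMI, were exposed to compound for 48 hours. Viability: CellTiter-Glo luminescence.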
DT40 TDP1 CPT: qHTS for Inhibitors of human tyrosyl-DNA phosphodiesterase 1 (TDP1): qHTS in cells in presence of CPT | chicken DT40 Tdp1-/-;hTDP1 cells + 20 nM CPT, ATP luminescence, 48 h | Potency, µM (titrated, usually from 46.2 µM), for inactives: at the highest dose activity change, negative = growth inhibition, most hits filed as inhibitors | 12% of 420,000 active | AID 686979, 2013; also: potency is read from the fitted curve at half-maximal effect; nearly all actives have a fitted effect of over 55% in size
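Chicken DT40 Tdp1-/- cells complemented with human TDP1, 400 cells/well, exposed to compounds plus 20 nM camptothecin for at least 48 h at 37 C; viability read as ATP content by CellTiter-Glo luminescence.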
IL1B secr inh: qHTS for Inhibitors of Inflammasome Signaling: IL-1-beta AlphaLISA Primary Screen. AID 743279, 2014. activity change, % at 57.5 µM. THP-1 LPS/ATP IL-1B secretion, AlphaLISA, 16 h; hits give low values. 4.7% of 360,000 active; in the data active = activity change below about -50%; inconclusive = mostly about -30% to -49%
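Secreted IL-1B measured by AlphaLISA bead assay after 16 h compound exposure of THP-1 cells; compounds (final up to 57.5 uM) added 1 h before LPS (250 ng/mL) and ATP (1.25 mM) stimulation; lower signal means less secretion.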
HT1080 IDH1KD tx: qHTS for induction of synthetic lethality in tumor cells producing 2HG: qHTS for the HT-1080-IDH1KD cell line; Potency, µM (titrated, usually from 46.1 µM), for inactives: at the top dose activity, negative = toxicity, hits mostly cytotoxic; 2% of 360,000 active; HT-1080 IDH1 knockdown viability, ATP luminescence, 48 h;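 also: potency is read from the fitted curve at half-maximal effect; 0% = DMSO wells and -100% = cell-free medium wells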
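Cytotoxicity counter-line: IDH1KD HT-1080, 48 h, CellTiter-Glo. Curves classed by r2, magnitude and activity.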
* hit, by the source's call; ? = inconclusive; . = not tested or not shown; [ ] = remark or other dose. Compounds with a hit are over-represented: about 19% of the library has one in this group of screens. Unless noted, calls follow the shape of the dose curve; as a rule, active = well fitted curve in the direction sought with a large enough effect; inconclusive = small, poorly fitted or top-dose-only effect, or another doubt; inactive = no such curve, though single readings can be large; an effect the other way counts as inactive or inconclusive. Unless noted, % is scaled to controls: 0 for no effect and ±100 for the full control effect.

SMILES	TDP1 cell noCPT	HT1080NT lethal	DT40 TDP1 CPT	IL1B secr inh	HT1080 IDH1KD tx
CC(=O)c1ccc(NC(=O)CN2C(=O)COc3ccc(S(=O)(=O)N4CCCC4)cc32)cc1	?	4.0%	?	-19.4	6.8%
CN1OC[C@@H]2CN(Cc3ccc(Cl)cc3)[C@H](c3ccc(-n4ccnc4)cc3)C[C@@H]21	?	?	?	-7.5	?
CCOc1ccccc1NC(=O)c1ccc2ccccc2c1	?	-0.7%	8.1%	10.2	2.0%
Cc1ccc(S(=O)(=O)N2CCN(C(=O)c3ccccc3OCc3c(C)noc3C)CC2)cc1	?	-10.2%	18.4µM*	15.5	-7.1%
COc1cc(/C=N/NC(=O)c2ccccn2)ccc1OC(=O)c1ccc(Br)cc1	?	-16.1%	18.4µM*	0.0	-4.3%
C=CCNC(=S)N/N=C/c1ccc(C)cc1C	5.17µM*	23.1µM*	5.17µM*	-10.5	16.4µM*
O=C1NC[C@H](CC2CCCCC2)N(CCc2cccc3ccccc23)C1=O	16.4µM*	-4.3%	?	-19.4	-3.2%
O=C(NNC(=O)c1ccccc1Cl)c1ccccc1Cl	-0.9%	4.4%	-2.0%	1.0	4.8%
Brc1ccc(CSc2ncn[nH]2)cc1	-7.8%	-15.3%	-10.7%	-12.8	-27.4%
CN(C)/C=C/C1=CC(=O)CC(C)(C)C1	-23.8%	-29.4%	-2.3%	?	20.6µM*
N=c1ccn(Cc2c(Cl)cccc2Cl)cc1	0.651µM*	?	1.3µM*	-12.9	?
Cc1cccc(N2CCN(C(=O)C(C)n3nc(C)n4c(cc5occc54)c3=O)CC2)c1C (stereo not given)	18.4µM*	-8.4%	?	-1.0	-14.7%
Cc1cccc(NC(=O)CCCCC(=O)Nc2cccc(C)c2)c1	-12.8%	2.8%	16.7%	8.6	-0.2%
Cc1ccc(Cl)cc1N1CCN(C(=O)CCC(=O)Nc2ccc3nc(N4CCC(C)CC4)cc(C)c3c2)CC1	13µM*	.	23.1µM*	.	.
COc1ccc(Br)c(C(=O)N2CCN(S(=O)(=O)c3cccs3)CC2)c1	-5.9%	3.7%	-20.3%	0.0	6.6%
CCOC(=O)c1sc(-c2ccccc2)cc1NC(=O)Nc1ccc([N+](=O)[O-])cc1	20.6µM*	1.9%	?	15.4	12.3%
O=C(Nc1nccs1)c1cc2cc(Cl)ccc2oc1=O	-4.5%	?	-13.4%	0.0	-1.1%
O=C(C1=C[C@@H](c2ccccc2)C[C@@H](OCc2ccc(CO)cc2)O1)N1CCCCCCC1	?	-0.8%	?	-11.0	-1.5%
CCCN1C(=O)C(Cc2nc3ccccc3c(=O)n2-c2ccc(OC)cc2)c2cc(C)ccc21 (stereo not given)	4.11µM*	.	9.2µM*	.	.
COc1cc2c(C#N)c(N3CCc4ccccc4C3)nc(N)c2c(N)n1	20.6µM*	?	20.6µM*	-53.6*	?
COC(=O)NCc1cc2cc(Cl)ccc2[nH]1	-3.3%	-2.8%	-1.7%	13.7	?
COc1ccc(-c2cc(=O)oc3cc(OC(C)C(=O)NC4CC4)ccc23)cc1 (stereo not given)	?	1.9%	7.6%	-2.0	6.3%
COc1c2c(cc3c1C(CC(O)Cc1ccccc1)N(C)CC3)OCO2 (stereo not given)	10.3µM*	-18.6%	?	-6.4	-25.0%
COc1ccc(-c2cn(-c3ccc(C)c(Cl)c3)c(=S)[nH]2)cc1OC	?	-9.8%	?	?	-15.6%
COc1ccc(C(C)(C)C)cc1NC(=O)c1cc(S(=O)(=O)N(C)C)ccc1N1CCCC1	?	-10.7%	20.6µM*	-1.4	-15.9%
SMILES	TDP1 cell noCPT	HT1080NT lethal	DT40 TDP1 CPT	IL1B secr inh	HT1080 IDH1KD tx
O=c1[nH]c2ccc(NCc3ccc(-c4ccc(Br)cc4)o3)cc2[nH]1	-19.9%	.	-10.6%	.	.
COc1ccc(C(=O)N/C(=C\c2cn(S(=O)(=O)N(C)C)c3ccccc23)C(=O)N2CCN(C)CC2)cc1OC	?	-15.6%	-31.8%	-16.6	-11.4%
Cc1ccc(S(=O)(=O)N2CCN(c3ccc(C(=O)N4CCOCC4)cc3[N+](=O)[O-])CC2)cc1	11.6µM*	-10.8%	18.4µM*	-3.9	-6.7%
O=C(/C=C/c1ccccc1)c1ccccn1	16.4µM*	?	23.1µM*	-12.5	?
C[C@]12CCC(=O)C=C1CC[C@@H]1[C@@H]2CC[C@@]2(C)[C@H]1CC[C@@]21CCC(=O)O1	9.2µM*	-0.7%	?	-13.1	-0.6%
O=C(Oc1ccccc1/C=C\C(=O)c1cc2ccccc2o1)c1ccccc1	7.31µM*	?	7.31µM*	0.0	?
CC(=O)Nc1cccc(-c2ccnc3c2CC(C)(C(=O)Nc2ccc(C(C)C)cc2)O3)c1 (stereo not given)	?	?	?	-60.3*	?
CCn1c(CC2C(=O)N(C)c3ccccc32)nc2ccccc2c1=O (stereo not given)	-13.0%	.	2.9%	.	.
CC(=O)c1ccc(N2CCN(C(=O)C3CCCN(S(=O)(=O)c4ccc(Br)s4)C3)CC2)cc1 (stereo not given)	9.2µM*	.	14.6µM*	.	.
NC(=O)c1cc(NC(=O)CCc2nc3ccccc3s2)cc(C(N)=O)c1	0.1%	24.6%	18.8%	35.6	19.4%
O=C(CCN1C(=O)/C(=C/c2ccccc2Cl)SC1=S)NCCCN1CCOCC1	?	3.4%	?	-8.7	-9.2%
COc1cc(CC(=O)N(c2ccccc2)c2nc(C)cs2)cc(OC)c1OC	?	1.2%	?	11.4	0.3%
O=C(CN1CCCN(Cc2ccc(F)cc2)S1(=O)=O)Nc1ccc2c(c1)OCCO2	-15.9%	.	-2.8%	.	.
Cc1nc2ccccc2c(=O)n1/N=C/c1cn[nH]c1-c1ccccc1	14.6µM*	-9.9%	?	-13.7	-9.8%
N#C/C(=C(/O)COC(=O)CSc1ccc(Cl)cc1)c1nc2ccccc2[nH]1	5.17µM*	-3.0%	18.4µM*	-102.0*	-2.7%
Cc1ccc2oc(C(=O)NC3CCS(=O)(=O)C3)cc(=O)c2c1 (stereo not given)	22.0%	2.1%	4.2%	0.0	0.0%
